Reference: PubChem BioAssay AID1789 (The Scripps Research Institute Molecular Screening Center, 2009)
The whole screen tested about 290,000 compounds, of which about 2,700 (0.93%) were called active. For the sample, actives were picked, then their nearest neighbours and some compounds at random. Unmarked numbers belong to inactive results.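 How the source made its calls: active means inhibition above the screen-wide mean plus 3 SD, computed separately per campaign (cut at about 16% in these data); inactive means the rest.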

The compounds below were run on Heat shock protein HSP 90 (rabbit reticulocyte lysate; luciferase refolding) (assay: inhibitors of HSP90 chaperone activity – cell lysate, luminescence, primary screen (AID 1789;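 further: 0% = DMSO wells and 100% = 60 µM geldanamycin wells; inhibitors lower the luminescence because luciferase stays unfolded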)). Conditions: 3 h, at 5.6 µM, active compounds read high.

In order of rising inhibition:
1. Cc1nc2ccc(C(=O)N(C)CC3CCCN(CCc4ccc(Cl)cc4)C3)cc2[nH]1 (centres undefined)  -8.86%
2. CCCc1cc(=O)oc2c(C)c(OC(C)C(=O)NCC(O)c3ccccc3)ccc12 (centres undefined)  -5.71%
3. CCCc1ccc(OCCNC(=O)c2ccco2)cc1  -5.63%
4. COc1ccc(OCCCC(=O)NCCc2ccccc2)cc1  -4.96%
5. CCOc1cc(C2/C(=C(/O)c3ccc(S(=O)(=O)N4CCCCC4)cc3)C(=O)C(=O)N2CCOC)ccc1O (centres undefined)  -4.72%
6. COc1ccc(OC)c(NC(=O)c2ccc3c(c2)CCN3S(C)(=O)=O)c1  -4.49%
7. COc1nc(-c2ccc(Cl)cc2)ccc1-c1noc(-c2cccs2)n1  -4.45%
8. Nc1ccc(-c2sc(N)nc2-c2ccccc2)cc1  -4.32%
9. OC(c1nc2ccc(F)cc2[nH]1)C(O)c1nc2ccc(F)cc2[nH]1 (centres undefined)  -4.25%
10. O=C(COc1ccc2ccc(=O)oc2c1)NCC(O)c1ccccc1 (centres undefined)  -3.81%
11. COc1ccc(C(=O)O/N=C(\N)c2ccccn2)cc1[N+](=O)[O-]  -3.48%
12. CCOc1ccc(S(=O)(=O)N2CCCC(C(=O)N3CCC(C(N)=O)CC3)C2)cc1Cl (centres undefined)  -3.03%
13. COc1cccc(NC(=O)C/C(C)=N/NC(=O)C2CCCCC2)c1  -2.92%
14. CC1CCCCN1CCCNc1ccc(C(CC(N)=O)NC(=O)c2ccccc2)cc1[N+](=O)[O-] (centres undefined)  -2.66%
15. Cc1ccc(NC(=O)C(CC(=O)O)C2CCCO2)c(C)c1 (centres undefined)  -2.07%
16. COc1ccc(C(C)NC(=O)C2CCCC2)cc1 (centres undefined)  -1.94%
17. O=C(CN1CCN(C(=O)C2CCCO2)CC1)Nc1c(Cl)cccc1Cl (centres undefined)  -1.9%
18. CCCCNC(=S)NNC(=O)c1cc(C)on1  -1.37%
19. COc1cccc(C(=O)N/N=C(\C)c2cccc(NC(=O)c3ccc(F)cc3)c2)c1OC  -0.84%
20. Brc1ccc(-c2nnc(-c3ccccc3)o2)o1  -0.79%
21. Cc1ccc(/C=N/NC(=S)NC2CCCCC2)o1  -0.34%
22. Cc1cnc(NC(=O)c2ccc(Cl)nc2)s1  -0.28%
23. OC(c1nc2ccccc2[nH]1)C(O)C(O)C(O)c1nc2ccccc2[nH]1 (centres undefined)  -0.14%
24. O=C(O)CSc1c2c(nc3cc(C(=O)Nc4cccc(C(F)(F)F)c4)ccc13)CCCC2  -0.05%
25. Cc1n[nH]c(=O)c2c1nnn2Cc1ccc(F)cc1  0.06%
26. CCN(CC)CCN1C(=O)C(=O)/C(=C(/O)c2ccc(OC)c(OC)c2)C1c1ccccn1 (centres undefined)  0.07%
27. Nc1cc(N2CCCCCC2)c2nonc2c1[N+](=O)[O-]  0.32%
28. CS(=O)(=O)c1sc2nc(-c3ccccc3)cc(-c3ccccc3)c2c1N  0.41%
29. O=C(Nc1ccccc1Cl)NC1(C(=O)N2CCOCC2)CCCCC1  0.58%
30. O=C(C1CCC(=O)N(C2CC2)C1)N1CCN(c2ccc(Cl)cc2)CC1 (centres undefined)  0.69%
31. COc1ccc(C(=O)NCCn2nc(C)cc2C)cc1OC1CCN(C(C)=O)CC1  0.85%
32. C#CCOc1ccc(/C=C2/C(=O)ON=C2C)cc1OCC  1.13%
33. C/C(=N/NC(=O)c1ccc(Br)o1)c1ccc(C)o1  1.47%
34. CCN(CC)CCN1C(=O)C(=O)/C(=C(/O)c2ccccc2)C1c1ccccc1F (centres undefined)  1.61%
35. Cc1ccc2c(N)c(C(=O)c3ccccc3)sc2n1  1.67%
36. Cc1nc2ccc(C(=O)N/N=C/c3ccc(O)cc3)cc2[nH]1  1.87%
37. NS(=O)(=O)c1cccc(NC(=O)CSc2nc3ccccc3n2-c2ccccc2)c1  2.1%
38. COCC1CCCN(C(=O)c2ccc3oc(C(C)C)nc3c2)C1 (centres undefined)  2.21%
39. N/C(=N\OC(=O)c1ccc([N+](=O)[O-])cc1)c1ccccn1  2.51%
40. CCOC(=O)N1CCC(NC(=O)CCc2ccccc2)CC1  2.73%
41. O=C(Oc1ccc(-c2nc(-c3ccccn3)no2)cc1)c1ccccc1  3.06%
42. CCCOc1cccc(C(=O)NCCCNC(=O)c2cccnc2)c1  3.77%
43. Cc1ccc(C)c(NS(=O)(=O)c2c(C)[nH]c(C)c2C(=O)N2CCCCC2)c1  3.8%
44. Cc1ccc(SCCC(=O)OCC(=O)Nc2ncc(Cl)cc2Cl)cc1  3.89%
45. CCCCNC(=O)C(=O)c1ccccc1NC(C)=O  4.09%
46. CN(C)c1ccc(C2N(C)C(=O)c3ccccc3N2C)cc1 (centres undefined)  4.78%
47. COc1ccc(C(=O)n2nc(C)c(Br)c2C)cc1OC  4.92%
48. Fc1ccccc1/C=C1\CCCC2=C1Nc1ncnn1C2c1ccccc1F (centres undefined)  5.24%
49. Cn1ncc2c(NNC(=O)Cc3cccc4ccccc34)ncnc21  5.78%
50. CC(C)CC[n+]1ccn(C2=C([O-])c3ccccc3C(=O)/C2=N\S(=O)(=O)c2ccccc2)c1  6.11%
51. CCOC(=O)c1sc(NC(=O)c2sc(C)nc2C)nc1C  9.21%
52. O=C(Nc1nnc(C2CC2)s1)c1ccccn1  16%

With c1ccc(-c2noc(-c3cccs3)n2)nc1 the inhibition was 21.2% (active).
C/C(=N\NC(=S)NC1CCCCC1)c1ccc(C)o1 was tested, and the inhibition was 19.9% (active).
For Cc1ccc(-n2c(SCC(=O)Nc3ncc(Cl)cc3Cl)nc3ccccc32)cc1, the inhibition was 19.5% (active).
In the case of Nc1ccc(-c2nnc(-c3ccccc3)o2)cc1, the inhibition was 20.3% (active).
For CCCOc1ccc(C(=O)NCCc2ccccc2)cc1, the inhibition was 20.7% (active).
In the case of Cc1ccc(C(=O)O/N=C(\N)c2ccccn2)cc1Cl, the inhibition was 42.5% (active).
In the case of CCN(CC)C(=O)c1sc2nc(-c3ccccc3)ccc2c1N, the inhibition was 16.5% (active).
With CCCCNC(=O)Nc1c(C)cc(SC#N)cc1C the inhibition was 36.7% (active).
Cc1nc2ccc(C(=O)O)cc2[nH]1 was tested, and the inhibition was 31.3% (active).
In the case of CC(C)c1nc2ccc(C(=O)O)cc2[nH]1, the inhibition was 37.9% (active).
For Cc1cnc(NC(=O)c2ccccn2)s1, the inhibition was 21% (active).
CCN(CC)CCN1C(=O)C(=O)/C(=C(/O)c2cnn(-c3ccccc3)c2C)C1c1cccs1 (centres undefined) was tested, and the inhibition was 33.3% (active).
